Shown are actives, neighbours in structure and some others; about 20% of the full set was active somewhere.
Shiga toxin inh = Shiga toxin inhibition; actives 9.2% (n = 290,000); inhibition, % at 38.7 µM; Vero cells, Shiga toxin protein synthesis inhibition reporter; in the data active means inhibition mostly above about 28%, no sharp cut-off; inactive means mostly below about 43%; further: 0% is about no effect
Pf growth 48h = inhibits P. falciparum growth in the first generation, 48 h; P. falciparum luciferase growth in erythrocytes, 48 h; Potency, µM (top dose mostly 28.7 µM), without a hit: top-dose activity change, negative = inhibition, usual class: inhibitors; AID 504832; actives 5.9% (n = 310,000); further: potency means the concentration at half of the fitted maximal effect; on the % scale 0 is the no-effect control and ±100 the full control effect
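Firefly luciferase activity from engineered P. falciparum reports growth; inhibitors lower the luminescent signal. Cultures contained 2% hematocrit erythrocytes at 0.1% final parasitemia.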
HCMV inh = blocks human cytomegalovirus replication; actives 4.5% (n = 410,000); HFF cells, HCMV-luciferase reporter, 72 h; stronger effect = lower value; activity change, negative = inhibition, % at 57.5 µM; in the data active means activity change below about -60%; inconclusive means no clear call, values can overlap the other calls; inactive means above about -39%; further: on the % scale 0 is the no-effect control and ±100 the full control effect
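HFF cells seeded 16 h at 37C, treated with compounds, infected with luciferase-reporter HCMV at MOI 1 PFU/cell; luciferase read at 72 h post infection, normalized to buffer-only and Salinomycin controls.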
Pf growth 96h = inhibits malaria parasite growth, 96 h. P. falciparum luciferase reporter growth, 96 h. Potency, µM (titrated, usually from 28.7 µM), for inactives: at the top dose activity change, negative = inhibition, most hits filed as inhibitors. actives 6.9% (n = 320,000). AID 504834; further: potency means the concentration at half of the fitted maximal effect; on the % scale 0 is the no-effect control and ±100 the full control effect
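Erythrocytes infected with luciferase-expressing P. falciparum were dispensed at 2% hematocrit and 0.05% parasitemia (final), then incubated with compounds 96 hours at 37 C in 5% CO2. Luminescence after detection reagent addition reported growth.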
CHX counter = affects cycloheximide protein synthesis inhibition readout, counter-screen; actives 12% (n = 300,000); AID 2314; max response, %; cell reporter, cycloheximide protein synthesis inhibition counterscreen; in the data active means max response mostly above about 13%, no sharp cut-off; inactive means mostly below about 14%; further: read at 38.3 µM for the half of the compounds with a filed dose; 0% is about no effect
Active calls of the source: *; ? = inconclusive; / = not tested or not shown; + = active, no number. Unless noted, the call rests on the fitted dose curve; in most records, active means well fitted inhibition curve with a large enough effect; inconclusive means small, poorly fitted or top-dose-only effect, or another doubt; inactive means no such curve, though single readings can be large or run the other way.

SMILES	Shiga toxin inh	Pf growth 48h	HCMV inh	Pf growth 96h	CHX counter
COc1ccc(-c2nc(C#N)c(NCc3ccccc3Cl)o2)cc1	11	10%	37	?	21
CC(C)(C)OC(=O)CC1(C#N)c2ccccc2C(Br)=CN1C(=O)c1ccccc1 (stereo not given)	/	12µM*	?	12µM*	/
O=C1CCC(C(=O)OCC(=O)Nc2ccc(Cl)cc2C(F)(F)F)=NN1	/	/	-19	/	/
CN=C(Nc1ccc(Br)cc1)SC1CC(=O)N(c2ccc(OC)cc2)C1=O (stereo not given)	7	?	0	4%	-5
Cc1ccc(CNc2nc(C)nc3sc4c(c23)CCC4)cc1	-14	-24%	?	?	1
Cn1c(/N=C/c2c[nH]c3ccccc23)nc2ccccc21	18	12%	82	21%	2
COc1ccccc1C(CNC(=O)C(C)(C)Oc1ccc(Cl)cc1)N1CCCC1 (stereo not given)	/	13µM*	-39	?	/
C=Cc1ccc(Cn2c(=O)cc(C)c3c(C)nn(C)c32)cc1	/	/	-9	/	/
CCN(Cc1cccs1)C(=O)CN1C(=O)NC2(CCCc3ccccc32)C1=O (stereo not given)	/	-30%	-1	-21%	/
O=C1C2CCC(C2)C1CN1CCOCC1 (stereo not given)	/	/	-28	/	/
CCOc1ccc(NC(=O)C(c2ccccn2)N(C(=O)CCl)c2ccc(F)cc2)cc1 (stereo not given)	+	?	/	347%	32*
CCOC(=O)c1cnc(-n2nc(C)cc2C)nc1NC1CCCCC1	-22	1.7µM*	-87*	-1%	-4
CN1CCN(c2ccc(S(=O)(=O)N3CCCCC3)cc2NC(=O)Cc2ccc(Cl)cc2)CC1	-9	?	-27	?	-2
COc1cc(C(=O)NC(C)CCc2ccccc2)cc(OC)c1OC (stereo not given)	/	?	93	?	-2
Cc1cc(Nc2ccccc2)nn1C(=O)c1ccc(Cl)cc1	156*	31%	16	/	49*
CCCC(=O)N1CCN(c2nc3ccc(Br)cc3s2)CC1	46*	22%	-68*	-9%	44*
CN1/C(=C\C=C2/SC(=S)NC2=O)C(C)(C)c2ccccc21	-1	?	-93*	?	-3
Cc1ccc(S(=O)(=O)c2cc3c(=O)n4ccccc4nc3n(CCc3ccccc3)c2=N)cc1	8	2.1µM*	13	-5%	5
CN1C(C(=O)NCc2ccc(OC(F)(F)F)cc2)CC2Cn3c(nc4cc(Cl)c(Cl)cc43)C21 (stereo not given)	-9	?	-22	?	-9
CCc1ccc(OCC(=O)NC(NC(=S)Nc2ccccc2OC)C(Cl)(Cl)Cl)cc1 (stereo not given)	-8	?	-72*	57%	-2
Cc1ccc(C(=O)Cn2nc(C(=O)O)c3ccccc3c2=O)cc1C	-4	-1%	-12	8%	11
O=C(/C=C/c1ccccc1Cl)c1ccccc(=O)c1O	89*	5.2µM*	?	3.7µM*	65*
COc1ccc(C(=O)CC(=O)C(=O)Nc2ccc(OC)c(Cl)c2)cc1	22	/	-3	-12%	17*
Oc1ccc(-c2csc(Nc3ccccn3)n2)cc1O	100*	61%	252	-28%	43*
c1ccc(CCSc2ncnc3nc[nH]c23)cc1	39*	75%	?	43%	29*
SMILES	Shiga toxin inh	Pf growth 48h	HCMV inh	Pf growth 96h	CHX counter
Cc1cc(CN(C)C(=O)CC2C(=O)NCCN2Cc2ccc(-c3ccccc3)cc2)on1 (stereo not given)	12	-17%	-21	10µM*	5
O=C(CSc1nccn1-c1cccc(Cl)c1)NO	-9	0.74µM*	0	?	-4
CCOc1ccc(/C=C/C(=O)c2c(O)cc(C)oc2=O)cc1	57*	31%	?	36%	42*
CCOC(=O)c1c(C)[nH]c(C)c1S(=O)(=O)N(C)CC(=O)N1CCN(c2ccccc2OC)CC1	/	/	-5	/	/
CN1C(=O)Cc2cc(S(=O)(=O)CCC(=O)Nc3cccc(C(F)(F)F)c3)ccc21	/	/	-4	/	/
CCn1cnc2c1c(=O)n(CC(=O)Nc1ccc(C(N)=O)cc1)c(=O)n2Cc1ccccc1	7	?	-19	13µM*	4
C=CC[n+]1c(/C=C2\C=Cc3cc(C)ccc3N2CC)ccc2ccccc21	-11	13µM*	-102*	?	-2
CCCCNC(=O)C(c1ccc(-c2ccccc2)cc1)N(CCN1CCOCC1)C(=O)CCCCCN1C(=O)NC(c2ccc([N+](=O)[O-])cc2)C(C(=O)OCc2ccccc2)=C1C (stereo not given)	-11	1.3µM*	23	3.3µM*	-5
O=C1Oc2ccccc2C(=O)C1C(CC(O)c1ccc(-c2ccc(Br)cc2)cc1)c1ccccc1 (stereo not given)	/	-3%	/	-25%	/
Cc1ccc(N2CC(C(=O)Nc3nnc(SCc4cccnc4)s3)CC2=O)cc1 (stereo not given)	5	9%	14	0%	-3
Cc1c(/C=N/NC(=O)c2ccc(O)cc2)c2ccccn2c1C(=O)c1ccc(F)cc1	9	4.1µM*	56	?	1
COC(=O)c1c(NC(=O)c2ccccc2)sc(Cc2ccccc2)c1C	-5	-12%	-62*	24%	2
O=C(Nc1cc(S(=O)(=O)Nc2ccc(Cl)cc2)ccc1O)c1ccc(S(=O)(=O)N2CCCCCC2)cc1	-8	-24%	21	0%	18
CN(C)/C=C/C1=CC(=O)CC(C)(C)C1	60	?	?	54%	-2
CC(C)NC(=O)N(C)C[C@H]1Oc2ccc(NS(=O)(=O)c3cn(C)cn3)cc2C(=O)N([C@H](C)CO)C[C@@H]1C	/	/	34	/	/
COc1ccc(C(=O)NCCNc2nc3ccc(C)cc3cc2C#N)cc1	34*	?	-11	9.3µM*	23*
COc1ccc(N2CC(C(=O)Nc3nnc(SCc4cccnc4)s3)CC2=O)cc1 (stereo not given)	16	?	?	13µM*	4
COc1cc2ccccc2nn1	9	-7%	-2	0%	-2
CCOc1ccc(CCNC(=O)c2ccc(OCc3c(C)noc3C)cc2)cc1OCC	/	?	-97*	7.4µM*	/
O=C(CCN1C(=O)C2C3C=CC(C3)C2C1=O)Nc1ccccn1 (stereo not given)	38	-9%	14	-27%	-2
COc1ccccc1NCCC(=O)OCC(=O)NC1CC1	1	16%	-83*	1%	-1
CCN1C(=C(C#N)C#N)C=Cc2cc(C)ccc21	-24	12%	-21	?	-8
Cc1ccc(C(c2sc3nc(-c4ccco4)nn3c2O)N2CCN(Cc3ccccc3)CC2)cc1 (stereo not given)	/	/	27	/	/
COc1ccc(NC(=O)C(=O)NCCCO)cc1Cl	62*	67%	33	-10%	24*
CC(C)(C)c1nnc(N/N=C/c2ccc(Br)cc2)n(N)c1=O	64*	20%	12	-13%	55*
CCCOc1ccc(CNC(=O)c2cc3oc4ccccc4c3n2C)cc1	/	/	-86*	/	/
Cc1cccc(C)c1OCc1nnc(NC(=O)CSc2ccc(Cl)cc2)s1	-8	10%	0	?	-4
Cn1cc(CN2CCC(n3nccc3NC(=O)c3ccc4c(c3)OCO4)CC2)cn1	/	/	-16	/	/
Cc1ccc(C2=NCC(C)n3nc4cc(C(F)(F)F)ccc4c32)cc1 (stereo not given)	/	/	59	/	/

From PubChem BioAssay
